The campaign covered roughly 410,000 compounds. About 2,000 (0.49%) were called active. Not shown: some 8% with an inconclusive outcome. Calls follow the shape of the full dose curve; tested in HEK293 reporter line. What follows is part of a selection rich in actives, with near analogues and random picks from the rest. A call without a number means that no potency is given here.
Assay: qHTS Assay for Foot and Mouth Disease Virus Antivirals: Primary Screen against the MLPCN compound library; also: nearly all actives have a fitted effect of over 55% in size
Conditions: FMDV antiviral cell-based qHTS; series mostly up to 57.9 µM
In the case of `COc1ccc(C(=O)NNC(=O)c2ccccn2)cc1`, the Potency is reported as “inactive”. With `CCC(=O)N1CCc2cc(S(=O)(=O)CCC(=O)N3CCN(c4ccc(C(C)=O)cc4)CC3)ccc21` the Potency was “inactive”. With `Cc1oc(-c2ccc(Cl)cc2)nc1CN1CCCC(C(=O)NCc2cccnc2)C1` (stereo not given) the Potency was “inactive”. For `COc1ccc(NC(=O)NC23CC4(C)CC(C)(CC(C)(C4)C2)C3)cc1OC`, the Potency was “inactive”. For `CN(c1ccc(C(=O)NCc2cccnc2)cc1)S(=O)(=O)c1ccc(Cl)cc1`, the Potency was “inactive”. With `CCSc1ncc(Cl)c(C(=O)N(Cc2ccccc2Cl)C2CCS(=O)(=O)C2)n1` (stereo not given) the Potency was “inactive”. In the case of `Cn1c(=O)cc(SCC(=O)N2CCN(c3ccccc3)CC2)c2ccccc21`, the Potency is reported as “inactive”. In the case of `CC1=CN2C(=N)/C(=C/c3ccco3)C(=O)N=C2S1`, the Potency is reported as 12.6 µM (active). For `CC(C)NC(=S)NN(c1ccccc1)c1ccccc1`, the Potency was “inactive”. With `CCOc1ccc(CCNC(=O)c2ccc3c(c2)sc2nc(-c4ccc(F)cc4)cn23)cc1OCC` the Potency was “inactive”. In the case of `O=C(Nc1sc2c(c1C(=O)Nc1ccc(Cl)cc1)CCCC2)c1cccs1`, the Potency is reported as “inactive”. For `COC(=O)c1nnn(-c2nonc2N)c1CSc1nc2ccccc2s1`, the Potency was “inactive”. With `Cc1ccc(CSCC(=O)N2CCN(Cc3ccc4c(c3)OCO4)CC2)cc1` the Potency was “inactive”. With `O=C(NC1CC1)C1CCN(S(=O)(=O)c2cc([N+](=O)[O-])ccc2Cl)CC1` the Potency was “inactive”. With `Cc1cc2nc(-c3ccc[nH]c3=O)[nH]c2cc1C` the Potency was 12.6 µM (active). With `N#CC1=C(N)C(C#N)(C#N)[C@H](c2ccoc2)[C@H]2CN(Cc3ccccc3)CC=C12` the Potency was “inactive”. With `O=P(c1ccccc1)(c1ccccc1)c1nc(-c2ccccc2)oc1NCc1ccccc1` the Potency was “inactive”. In the case of `CS(=O)(=O)c1ccc(C(=O)Nc2ccc(-c3nc4ccccc4[nH]3)cc2)cc1`, the Potency is reported as “inactive”. In the case of `COc1ccccc1N1CCN(Cc2cc(=O)oc3cc(C)ccc23)CC1`, the Potency is reported as “inactive”. In the case of `O=C(c1ccco1)N1CCN(c2ncnc3c2[nH]c2ccc(Br)cc23)CC1`, the Potency is reported as 31.6 µM (active). With `CCOc1cc(/C=N/Nc2cc(C)nc(-n3nc(C)cc3C)n2)ccc1O` the Potency was “inactive”. In the case of `CC(=O)N1CCc2cc(S(=O)(=O)CCC(=O)N3CCN(c4cc(C)ccc4C)CC3)ccc21`, the Potency is reported as “inactive”. For `COc1cccc2cc(-c3nc(-c4ccccc4F)no3)c(=O)oc12`, the Potency was “inactive”. In the case of `Cc1ccc2c(CC(=O)N3CCN(S(=O)(=O)c4cccs4)CC3)coc2c1`, the Potency is reported as “inactive”. For `Cc1ccc(OC(=O)Cn2c(C(F)(F)F)nc3ccccc32)cc1`, the Potency was “inactive”. In the case of `CC(C)c1ccc(/C=N/Nc2ccc(C(=O)O)cc2)cc1`, the Potency is reported as “inactive”. For `C=CCn1c(SCc2nc3c(c(=O)[nH]c(=O)n3CCCC)n2CCC)nnc1-c1ccccc1`, the Potency was “inactive”. With `Cc1ccn2c(/C=N/OCc3cccc(F)c3)c(-c3ccc(Cl)cc3)nc2c1` the Potency was “inactive”. With `COc1ccccc1-c1nc(-c2ccccn2)no1` the Potency was 14.1 µM (active). In the case of `CCC1CCCCN1CCCCOc1cccc(Cl)c1` (stereo not given), the Potency is reported as “inactive”. For `CCCCN1C[C@H](CSC)[C@@H](CC(=O)NC)C1=O`, the Potency was “inactive”. In the case of `CCCNS(=O)(=O)c1cc(Br)cc2c1N(C(=O)CC)CC2`, the Potency is reported as “inactive”. For `Brc1ccc([C@H]2C=C[C@H]3CCCN4CC[C@H]2[C@@H]3[C@]42CO2)cc1`, the Potency was “inactive”. In the case of `O=C(Cc1ccccc1)NCC(=O)OCc1ccccc1F`, the Potency is reported as “inactive”. In the case of `COc1ccc(C(=O)Nc2ccc(C)c(S(=O)(=O)N3CCOCC3)c2)cc1S(=O)(=O)N1CCCC1`, the Potency is reported as “inactive”. For `Cc1cc(CN(C)C(=O)c2cc(COc3ccc4ncccc4c3)on2)on1`, the Potency was “inactive”. For `Cc1nnsc1C(=O)N/N=C/c1ccc2ccccc2c1O`, the Potency was “inactive”. In the case of `COC(OC)c1ccnc(-c2ccc(OC(=O)c3ccc(F)cc3)cc2)n1`, the Potency is reported as “inactive”. With `Cc1cc(O)ccc1Nc1nc(-c2cccs2)cs1` the Potency was 20 µM (active). For `CCn1c2ccccc2c2cc(NC(=O)COc3ccc(C)c(C)c3)ccc21`, the Potency was “inactive”. In the case of `Nc1nc2ccccc2n1C(=O)c1ccc(F)cc1`, the Potency is reported as 12.6 µM (active). In the case of `O=C(CSc1nc2ccccc2[nH]1)c1ccc(Cl)s1`, the Potency is reported as “inactive”. In the case of `Cc1ccccc1-c1cnc2c(c1)C(=O)N([C@@H](C)CO)C[C@@H](C)[C@H](CN(C)Cc1ccccc1F)O2`, the Potency is reported as “inactive”. For `COc1ccc(C(=O)NCC(=O)N2CC=C(c3ccccc3)CC2)cc1OC`, the Potency was “inactive”. With `COc1ccccc1N/C=C/c1onc(C)c1[N+](=O)[O-]` the Potency was 12.6 µM (active). For `O=C(OC1C2CCC1C1CN(CCc3ccccc3)CC12)c1ccccc1` (stereo not given), the Potency was “inactive”. For `Cc1ccc(C)c(N2CCN(S(=O)(=O)c3cc4c(cc3Cl)NC(=O)CO4)CC2)c1`, the Potency was “inactive”. In the case of `Cc1nn(C(C)C)c(C)c1CN1CCCC(C(=O)c2cccc(OC(C)C)c2)C1` (stereo not given), the Potency is reported as “inactive”. For `COc1ccc(C(=O)Nc2onc3c2CCCC3)cc1`, the Potency was 12.6 µM (active). With `CN1CCN(NC(=O)Nc2cc(Cl)cc(Cl)c2)CC1` the Potency was “inactive”. With `O=C(Nc1ccc2c(c1)OCO2)c1cc(-c2ccc(Br)cc2)on1` the Potency was “inactive”. In the case of `Cc1cc(C(=O)CSc2nc3ccccc3[nH]2)c(C)n1Cc1ccco1`, the Potency is reported as 11.2 µM (active). For `CS(=O)(=O)c1ccc(C(=O)OCC(=O)NCc2cccs2)cc1[N+](=O)[O-]`, the Potency was 25.1 µM (active). In the case of `Cc1nnc(SCC(=O)N2CCCC2)n1-c1ccc(F)cc1`, the Potency is reported as “inactive”. With `Cc1ccccc1OCc1nnc(SCC(=O)Nc2c(C)n(C)n(-c3ccccc3)c2=O)n1-c1ccccc1` the Potency was “inactive”. With `O=C(c1cc2ccc3cccnc3c2[nH]1)N1CCCCC1` the Potency was 14.1 µM (active). In the case of `CCOc1ccc2nc(NC(=O)c3cccn(Cc4ccc(C)cc4)c3=O)sc2c1`, the Potency is reported as “inactive”. With `COc1ccc(CCN(C)C(=O)c2cc(S(=O)(=O)N3CCCCC3)ccc2Cl)cc1OC` the Potency was “inactive”. For `O=C(COC(=O)c1ccco1)Nc1ccc2[nH]c(=O)[nH]c2c1`, the Potency was “inactive”. In the case of `O=C(Nc1ccc(N2CCN(c3ccc(C(F)(F)F)cn3)CC2)nc1)c1cccs1`, the Potency is reported as “inactive”. With `COc1ccc2oc(=O)c(C(=O)NCCc3c(C)[nH]c4ccc(C)cc34)cc2c1` the Potency was “inactive”. In the case of `N/C(=N\N=C\c1ccc2c(c1)OCO2)c1nonc1N`, the Potency is reported as 17.8 µM (active). In the case of `Cn1ncc(S(=O)(=O)Cc2ccccc2)c(Cl)c1=O`, the Potency is reported as 20 µM (active). For `c1ccc(-c2cn3c(n2)-c2ccccc2C3)cc1`, the Potency was 7.94 µM (active). In the case of `Cc1cc(Br)cc(C)c1OCC(=O)NNC(=O)c1cccs1`, the Potency is reported as “inactive”. With `Cc1sc2ncnc(NCC(c3ccco3)N3CCCC3)c2c1C` (stereo not given) the Potency was “inactive”. With `Cc1cc(C)c(C(N)=O)c(SCC(=O)c2cc(C)c(C)cc2C)n1` the Potency was “inactive”. In the case of `Cn1c(=O)c2c(SCC(=O)N3CCN(c4ccccc4)CC3)nc(C3CC3)nc2n(C)c1=O`, the Potency is reported as “inactive”. In the case of `Cc1ccc(NC(=O)c2cc(-c3cccs3)nc3ccccc23)c(C)c1`, the Potency is reported as “inactive”. With `CSc1nc2ccccc2n1C(=O)NC1CCCCC1` the Potency was “inactive”. With `CCCN(CCC)CCCNC(=O)C1CCCN(Cc2nc(-c3ccc(Cl)cc3)oc2C)C1` (stereo not given) the Potency was “inactive”. For `CC(=O)c1ccc(NC(=O)c2cc(S(=O)(=O)N3CCOCC3)ccc2C)cc1`, the Potency was “inactive”. With `CCOc1ccc(C(=O)Nc2ccc3nc(SCC(=O)N(C)c4ccccc4)sc3c2)cc1` the Potency was “inactive”. With `CCCCn1c(=O)c(CCC(=O)OC(C)C(=O)Nc2cccc(Cl)c2Cl)nc2ccccc21` (stereo not given) the Potency was “inactive”. For `CCN(CC)S(=O)(=O)c1cccc(NC(=O)COC(=O)c2cncc(Br)c2)c1`, the Potency was “inactive”. For `CCOC1=C2CN(S(=O)(=O)c3ccc(C)cc3)[C@H](c3ccccc3)C[C@@H]2N(S(=O)(=O)c2ccc(C)cc2)[C@H](c2ccccc2)C1`, the Potency was “inactive”. With `CCn1c(SCCOc2ccc(Cl)cc2)nnc1-c1cccs1` the Potency was “inactive”. In the case of `COc1ccc(/C=N/Nc2ccc(C(=O)O)cc2)cc1Br`, the Potency is reported as “inactive”. With `COc1ccc(N2CCN(C(=O)CN3CCSc4ccccc43)CC2)cc1` the Potency was “inactive”. In the case of `FC(F)C(F)(F)Oc1cccc(Nc2nccn3c(-c4ccc5ccccc5c4)cnc23)c1`, the Potency is reported as “inactive”. With `CCCC(=O)N1CCN(c2nc(CC(C)C)c3c(c2C#N)CCC3)CC1` the Potency was “inactive”. With `CCCn1c(NC(=O)CCNC(=O)c2ccccc2Cl)nc2ccccc21` the Potency was “inactive”. In the case of `COc1ccc(C)cc1S(=O)(=O)Nc1ccccc1`, the Potency is reported as “inactive”. With `COCC(=O)N1CCC2(CC1)CCN(c1ccc(-c3ccccc3)cc1)CC2` the Potency was “inactive”. In the case of `COc1ccc(C=NNc2nc3ccccc3s2)cc1`, the Potency is reported as 15.8 µM (active). With `CC1Cc2ccccc2N1c1ncnc(N)c1[N+](=O)[O-]` (stereo not given) the Potency was “inactive”. In the case of `COc1cccc(-n2c(/C=C\c3ccc(Cl)cc3)nc3ccccc3c2=O)c1`, the Potency is reported as “inactive”. For `Cc1ccc(Cl)cc1NC(=O)c1cc2ccccc2cc1O`, the Potency was “inactive”. With `CN(C)c1cccc(F)c1C(=O)NC(=O)Nc1ccc(Cl)cc1` the Potency was “inactive”. For `NS(=O)(=O)c1ccc(Nc2nc(-c3ccc(O)cc3O)cs2)cc1`, the Potency was “inactive”. For `CCn1nc(-c2ccccc2)c2nc3ccccc3nc21`, the Potency was “inactive”. For `COc1ccccc1-c1noc(-c2ccc(N3CCN(c4ccccc4)CC3)c([N+](=O)[O-])c2)n1`, the Potency was “inactive”. With `CSc1nc2ccc(NC(=O)c3ccccn3)cc2s1` the Potency was 15.8 µM (active). For `COc1ccccc1N1CCN(c2nc(CNC(=O)c3sc(C)nc3C)nc3ccccc23)CC1`, the Potency was “inactive”. In the case of `CC(C)[C@@H](C(=O)N1CCN(Cc2ccc3c(c2)OCO3)CC1)n1nnc2ccccc2c1=O`, the Potency is reported as “inactive”. With `Cc1ccc(S(=O)(=O)N(C)CCCC(=O)N2CCN(c3ccccn3)CC2)cc1` the Potency was 22.4 µM (active). For `COc1ccc(NC(=O)CNC(=O)Cn2c(C)cc3ccccc3c2=O)cc1OC`, the Potency was “inactive”. With `Cc1cc(OCCOc2cccc3cccnc23)cc(C)c1Cl` the Potency was “inactive”. For `C=CCOc1ccc(/C=C2/C(=O)ON=C2C)cc1OCC`, the Potency was 31.6 µM (active). In the case of `CCOc1ccc(Nc2c3c(nc4nncn24)CCC3)cc1`, the Potency is reported as “inactive”.

Reference: PubChem BioAssay AID1347131 (National Center for Advancing Translational Sciences (NCATS), 2019)
Potency is read from the fitted curve at half-maximal effect.
